Results as given in the supplement of paper PMC6555819.

Columns and labels:
Assay in all cases: PBM binding z-score (relative to random genomic background probes); higher = stronger binding; sequences stand for … in GC…GCGATTGACAGCGTAGAATGAAGG
[1] = tested on: FXR:RXRa (NR concentration 270 nM, RXRa partner concentration 90 nM)
Procedure, shortened: (§1)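 Custom Agilent 4×180K protein-binding microarrays carried double-stranded probes. Their 34-nt variable regions held direct-repeat seeds, single-nucleotide variants, half-site ablations and random human genomic background sequences. Arrays were incubated 1 h with ligand-free nuclear receptor dimers in PBS pH 7.4, 2% milk, 0.02% Triton X-100, 1 mM DTT, 0.2 mg/mL BSA and 0.4 mg/ml salmon testes DNA. Antibodies against each partner (one per run) detected binding, and scanned fluorescence was regression-normalized. Binding z-scores use random background probes as reference.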

[2] = tested on: LXRa:RXRa (NR concentration 270 nM, RXRa partner concentration 90 nM)
Procedure, shortened: as §1

[3] = tested on: LXRa homodimer (NR concentration 270 nM)
Procedure, shortened: as §1

[4] = tested on: LXRb:RXRa (NR concentration 270 nM, RXRa partner concentration 90 nM)
Procedure, shortened: as §1

[5] = tested on: LXRb homodimer (NR concentration 270 nM)
Procedure, shortened: as §1

[6] = tested on: PPARa:RXRa (NR concentration 270 nM, RXRa partner concentration 90 nM)
Procedure, shortened: as §1

[7] = tested on: PPARg:RXRa (NR concentration 180 nM, RXRa partner concentration 90 nM)
Procedure, shortened: as §1

[8] = tested on: PPARg:RXRa 270nM:90nM, anti-RXR (NR concentration 270 nM, RXRa partner concentration 90 nM)
Procedure, shortened: as §1

[9] = tested on: PPARg:RXRa 30nM:10nM, anti-RXR (NR concentration 30 nM, RXRa partner concentration 10 nM)
Procedure, shortened: as §1

[10] = tested on: PPARg:RXRa 90nM:30nM, anti-RXR (NR concentration 90 nM, RXRa partner concentration 30 nM)
Procedure, shortened: as §1

Row | Sequence | PBM binding z-score [1] | PBM binding z-score [2] | PBM binding z-score [3] | PBM binding z-score [4] | PBM binding z-score [5] | PBM binding z-score [6] | PBM binding z-score [7] | PBM binding z-score [8] | PBM binding z-score [9] | PBM binding z-score [10]
1 | CGTCCAAGGTCAATGCTAGGTCAGTGGAAGCATT | 6.99 | 5.73 | 3.02 | 3.78 | 0.891 | 4.81 | 4.07 | 4.24 | 1.28 | 3.23
2 | ACTAGCCGGCCAAGTTTGGGTCACTCAAACAAAG | 0.307 | 0.194 | -0.183 | 0.789 | -0.664 | 1.32 | -0.0659 | -0.198 | -1.03 | -0.301
3 | GCAGACCGGTGAAACGCAGGTAACTCAGGGTGGC | -0.668 | -0.615 | -0.629 | -0.971 | -1.86 | -1.17 | -0.0428 | -1.18 | -1.16 | -1.16
4 | GCTGCTAGGTCAGGCTGGTCAGCTAACGGGTACG | 0.826 | 0.306 | -0.725 | -0.222 | -1.11 | 1.3 | 0.457 | 0.956 | -0.364 | -0.0747
5 | CCGAATGGGGCATAAGGTTACCATAAGCCAGCCC | 0.489 | 2.03 | -0.224 | 0.966 | -0.843 | 2.15 | 2.29 | 3.95 | 1.7 | 3.62
6 | CATACAGGGTCAGCTAGGCCATAGTAGGGACGGC | 4.59 | 3.07 | -0.118 | 2.31 | 0.267 | 4.32 | 3.69 | 2.95 | 1.21 | 1.9
7 | GATACAGGGTCAGCTAGAGGCCAGAGTATGGAAA | 4.81 | 2.75 | -0.32 | 2.6 | -0.659 | 4.53 | 3.81 | 3.35 | 0.742 | 2.06
8 | GCTTACGGGTCAATGGTTATAGCATGAATAGAAT | 4.8 | 2.75 | -0.289 | 2.89 | 0.196 | 4.78 | 4.3 | 4.54 | 1.86 | 3.57
9 | GAAACGAGGGCAAAGTTGATAGCATCTGTCGACG | 1.38 | 1.27 | -0.429 | 1.02 | -0.45 | 4.4 | 7.78 | 7.51 | 7.45 | 8.19
10 | GCATATAGGTAATACATGGTGAAAGTCCGATTGT | -0.0336 | 0.0177 | 0.188 | -0.279 | -0.173 | 0.369 | 0.96 | 0.694 | 0.313 | 0.476
11 | CAAACTACGTCAAGGTCAAAGTCGGTTTGTGCCA | 4.66 | 4.23 | 2.86 | 3.54 | 1.01 | 4.35 | 1.43 | 2.55 | 0.626 | 1.7
12 | ATCGAAAGGTCGTCAGGTGAGTATACAGAAAGGC | 5.1 | 3.98 | 0.518 | 3.25 | 0.804 | 4.7 | 3.63 | 3.86 | 1.5 | 2.93
13 | CTACCAAGGTGAACACGGTCGTTGATTACTATTC | 0.926 | 0.679 | 0.219 | 1.01 | -0.319 | 1.35 | 0.647 | 0.659 | -0.147 | 0.147
14 | TCGAGTATGTTACCAATGGGGCATTCAGCTTTCT | -0.179 | -0.268 | -0.402 | 0.416 | -0.279 | 0.256 | -0.157 | 0.416 | 1.14 | 0.894
15 | ATCGAAAGGTCGAAGGTGAGTATTCCCACCCGAA | 4.33 | 3.66 | 0.077 | 2.78 | 0.842 | 4.58 | 4.28 | 5 | 1.99 | 4.39
16 | CCTATTAGTTGACCATAAGCGCAACCGAAGCTCG | 0.497 | 0.827 | 0.899 | 1.04 | 1.41 | 0.528 | 0.326 | 0.456 | 0.0964 | 0.123
17 | ACTCGGAGGACAAAGGTCAGAGGTACGCCAGTGA | 4.04 | 4.06 | 1.7 | 3.26 | -0.137 | 5.14 | 7.26 | 6.74 | 4.88 | 7.16
18 | CTCGAAAGGTCGTGCTCGGGTGAGTATACCAAAC | 5.24 | 3.9 | -0.0589 | 3.32 | -0.0126 | 4.83 | 2.25 | 3.88 | 1.18 | 2.3
19 | GCTATGAGTTGAAAGGGCAACCGAATGATTCTCG | 1.13 | 1.19 | -0.0384 | 1.24 | -0.412 | 3.11 | 2.75 | 3.86 | 1.58 | 3.23
20 | TGTCGGAGGACACGAAGGTCAGAGCTTTCCAGAG | 1.23 | 1.44 | -0.131 | 0.759 | -0.905 | 1.81 | 0.574 | 1.14 | -0.39 | 0.47
21 | CGTCCAAGGTCATAGGAGGCCAGTGAAGACAGAT | 7.24 | 5.75 | 1.07 | 4.34 | 0.536 | 5.51 | 4.37 | 5.03 | 1.54 | 3.73
22 | TCAAGTTGGTCAAAGGTCACACACTCGAAATGCG | 6.18 | 5.75 | 3.72 | 5.56 | 1.33 | 6.41 | 11.2 | 9.6 | 10 | 10.6
23 | ATATGTAGGTGAGCTGGGGTCATTCAGACTAGGC | 4.23 | 3.62 | 0.762 | 4.15 | 0.598 | 5.85 | 7.13 | 5.75 | 3.65 | 5.74
24 | CGAACGAGGGCATGAGTTGCTAGCAAATGCCGAT | 0.106 | 0.132 | -0.624 | 0.0886 | -1.12 | 1.35 | 1.1 | 1.52 | 0.000453 | 0.931
25 | CCTTACGGGTCACCAGGTTATAGCACGACGAGCG | 5.57 | 4.07 | 0.342 | 3.43 | 0.0793 | 5.41 | 6.15 | 6.21 | 2.59 | 4.99
